The list is not random: actives were taken first. Their share in the collection is about 27%.
CYP2C9 activ: activators of human CYP2C9. recombinant CYP2C9, luciferin-H conversion, luminescence; hits give high values; factor 1 = untreated enzyme, 0 = blocked. 96,000 tested, 1.4% active. P11712. AID 1024. activation factor at 5 µM;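 active = activation factor of 2 or more for CYP2C9 at a 5 µM dose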;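 note: 0 = sulfaphenazole-blocked wells and 1 = vehicle-only wells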
CYP2C19 activ: activators of human cytochrome P450 2C19; P33261; recombinant CYP2C19, luciferin-H EGE luminescence; hits give high values; 0 = fully inhibited enzyme, 1 = untreated enzyme; activation factor at 5 µM; 96,000 tested, under 10 active; AID 1025;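 active = activation factor of at least 2 at 5 µM in the primary screen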;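 note: 0 = wells with 2.5 mM tranylcypromine and 1 = vehicle-only wells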
Target sequence (P33261 whole entry, looked up): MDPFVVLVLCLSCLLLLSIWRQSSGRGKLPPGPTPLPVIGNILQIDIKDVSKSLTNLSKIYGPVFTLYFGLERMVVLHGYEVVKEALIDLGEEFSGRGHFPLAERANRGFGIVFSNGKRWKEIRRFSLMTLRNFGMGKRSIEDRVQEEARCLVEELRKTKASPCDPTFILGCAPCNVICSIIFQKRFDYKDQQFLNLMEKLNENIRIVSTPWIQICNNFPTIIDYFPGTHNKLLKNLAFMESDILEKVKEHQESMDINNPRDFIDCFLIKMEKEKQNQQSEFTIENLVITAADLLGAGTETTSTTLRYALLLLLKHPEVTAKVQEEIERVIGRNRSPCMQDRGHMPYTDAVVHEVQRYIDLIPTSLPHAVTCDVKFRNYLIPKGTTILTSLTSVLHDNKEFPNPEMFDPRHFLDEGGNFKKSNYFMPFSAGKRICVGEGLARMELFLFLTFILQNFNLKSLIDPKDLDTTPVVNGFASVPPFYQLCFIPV
Cav32 inh: inhibitors of human Cav3.2 T-type calcium channel | O95180 | Cav3.2-expressing cells, Fluo-4 calcium fluorescence FDSS; hits give low values | B-score at 10 µM | 100,000 tested, 4% active;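 active = single-dose well whose peak fluorescence ratio is a statistical outlier from its plate by either plate-standardised score or position-corrected B-score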
CYP2C19 inhib: human CYP2C19 inhibition | P33261 | CYP2C19 Supersomes, luciferin-H EGE luminescence, 30 min | inhibition, % at 5 µM | 96,000 tested, 21% active | AID 778;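 active = CYP2C19 inhibition above a set limit at 5 µM in the primary screen, cut at about 50% in these data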;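 note: plate controls were negative control wells for no effect and 2.5 mM tranylcypromine positive control for full effect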
CYP2C9 inh: inhibitors of human CYP2C9; P11712; CYP2C9 Supersomes, luciferin-H conversion, luminescence; inhibition, % at 5 µM; 96,000 tested, 20% active; AID 777;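 active = blocking of liver enzyme CYP2C9 beyond about 50% at 5 µM, limit read from the data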
Numbers without * were called inactive; . = no result given.

SMILES | CYP2C9 activ | CYP2C19 activ | Cav32 inh | CYP2C19 inhib | CYP2C9 inh
COc1cc(C2C(C#N)=C(N)Oc3cc(N(C)C)ccc32)cc2c1OCO2 (stereo not given) | 0.5 | 0.5 | -2.4 | 51* | 55*
CCOC(=O)CSc1nnc(CNC(=O)c2ccc(OC)cc2)n1-c1ccc(OC)cc1 | 0.9 | 0.9 | 0.7 | 9 | 6
Cc1cc(NCCCN)nc(-c2ccccc2O)n1 | 0.7 | 0.9 | 0.42 | 10 | 25
NC(=O)CC(NC(=O)Cc1cccc2ccccc12)c1ccc(NCCc2ccccc2F)c([N+](=O)[O-])c1 (stereo not given) | . | . | -0.069 | . | .
Nc1c(C(=O)NC2CC2)c2nc3ccccc3nc2n1-c1ccc2c(c1)OCO2 | 1 | 1 | -3.5 | 4 | 4
CCOc1ccccc1CNS(=O)(=O)c1ccc2c(c1)oc(=O)n2C | 2.3* | 0.2 | -0.59 | 78* | -129
O=c1c2ccccc2sn1-c1ccccc1 | 0.3 | 0.6 | 0.71 | 44 | 75*
C#CCOC(=O)c1ccccc1C(=O)N(CC)CC | 1 | 0.9 | 0.16 | 8 | 4
O=C(CN1CCN(c2ccccn2)CC1)Nc1ccc(OCc2ccccc2)cc1 | 0.7 | 0.9 | . | 8 | 31
O=C1CCCN1CC(O)CS(=O)(=O)c1ccc(Cl)cc1 (stereo not given) | 0.9 | 0.7 | -0.036 | 34 | 14
CCCCC(=O)Nc1cc(OC)c(NC(=O)C2CCCCC2)cc1OC | 0 | 0.3 | 1.4 | 71* | 99*
O=C(CCN1CCCCC1)c1ccc2c(c1)OCO2 | 1 | 0.9 | -0.088 | 8 | -2
CC(=O)N(C)c1ccc(OCC(O)COc2ccc(N(C)C(C)=O)cc2)cc1 | 1.1 | 1.1 | 0.029 | -11 | -6
O=C(O)CN1C(=O)SC(Nc2ccc(Cl)cc2)C1=O (stereo not given) | 1 | 0.8 | -0.59 | 16 | 0
COc1cc2nc(SCc3ccc(C(F)(F)F)cc3)n(Cc3cccs3)c(=N)c2cc1OC | 0.9 | 1.1 | 0.29 | -11 | 6
CCN1CCN(C(CNS(=O)(=O)c2ccc(OC)cc2)c2cccnc2)CC1 (stereo not given) | 1.1 | 1 | 0.79 | 2 | -5
CC(C)n1c(NCc2ccc(N(C)C)cc2)nc2ccccc21 | . | . | 0.28 | . | .
COC(=O)CCC(=O)Nc1cccc(Cl)c1 | . | . | 0.45 | . | .
COc1cccc(CN(Cc2cccnc2)S(=O)(=O)c2ccc(-n3cnnn3)c(C)c2)c1OC | 0.6 | 0.2 | 0.75 | 78* | 44
Cc1ccc2nsnc2c1S(=O)(=O)N(CCO)Cc1cc2cc3c(cc2[nH]c1=O)OCCO3 | 0.8 | 1 | 1.4 | -2 | 16
CCCCCC(=O)N/N=C/c1cccs1 | 0.9 | 0.6 | 0.43 | 37 | 13
N#Cc1c(NC(=O)CSc2nc(N)cc(=O)[nH]2)sc2c1CCCCCC2 | 0.7 | 0.4 | 1.1 | 58* | 30
CCCCCCn1c2c(c(=N)c3c1CCC3)CCC2 | 1 | 0.8 | -1.5 | 23 | -4
COCCNC(=O)C1CC2Cn3c(nc4ccccc43)C2N1C (stereo not given) | . | . | -0.0018 | . | .
CCN(CC)C(=O)Oc1ccc(Cl)c2ccccc12 | 1.5 | 0.3 | -1.5 | 67* | -46
SMILES | CYP2C9 activ | CYP2C19 activ | Cav32 inh | CYP2C19 inhib | CYP2C9 inh
COc1nc(-c2cccs2)cc(-c2ccc(C)cc2)c1C#N | 0.8 | 1 | -0.98 | 5 | 21
COc1ccc(Cl)cc1NC(=O)CSc1nnc(COc2ccccc2)n1N | 1.6 | 0.6 | -3.3 | 44 | -58
Cc1ccccc1NC(=O)NCCN1C(=O)C2C3C=CC(C3)C2C1=O (stereo not given) | 1 | 0.5 | -0.075 | 50* | 5
CCOC(=O)c1ccc(NC(=O)CSc2nnc(-c3cccs3)n2CC)cc1 | 0.9 | 0.9 | 0.32 | 13 | 13
COC(=O)C1=C(C)N=C2SC(C)C(=O)N2C1c1cccs1 (stereo not given) | 0.9 | 0.7 | -0.039 | 30 | 11
CCCCn1c(-c2ccco2)nc2ccccc2c1=O | 0.8 | 0.7 | -0.83 | 29 | 24
COc1ccc(Cl)cc1S(=O)(=O)NCc1cccs1 | 2.5* | 0 | 0.01 | 97* | -149
COc1ccc(C2C(C#N)=C(N)N(c3sc4c(c3C#N)CCCC4)C3=C2C(=O)CC(C)(C)C3)cc1 (stereo not given) | 0.6 | 0.8 | 0.68 | 17 | 42
COc1ccc(Cl)cc1NC(=O)CSc1nc(N2CCCCC2)nc(N2CCCCC2)n1 | 0.2 | 0.8 | -1 | 20 | 84*
COc1ccc(C2CC(=O)C(C=NCCN3CCOCC3)=C(O)C2)cc1 (stereo not given) | . | . | -0.52 | . | .
COc1ccc2nc3c(cc2c1)c(NC(=O)C1CCCO1)nn3CC(C)C (stereo not given) | 0.3 | 0.5 | 0.16 | 48 | 66*
COc1ccc(Cn2nnnc2C(c2cccs2)N2CCSCC2)cc1 (stereo not given) | 0.4 | 0.2 | -2.2 | 83* | 59*
N#Cc1ccc(-n2nccc2-c2cnc3n(c2=O)CCS3)cc1 | 0.8 | 0.1 | 0.41 | 92* | 24
Clc1ccc(-c2nn3c(-c4ccccc4)nnc3s2)cc1 | 0.6 | 0.2 | 0.13 | 81* | 40
NC/C(=N\O)c1ccc(Cl)cc1Cl | 0.5 | 0.2 | -0.12 | 80* | 52*
CCOC(=O)C[C@H]1c2ccccc2S(=O)(=O)N1c1ccccc1 | . | . | -2.1 | . | .
COc1ccc(CCNC(=O)C(=O)N2CCCCC2)cc1OC | . | . | -0.0052 | . | .
O=C(CSCc1ccc(Cl)cc1)N/N=C/c1ccc(Cl)cc1Cl | 0.7 | 0.9 | 0.026 | 6 | 29
O=C(/C=C/c1cccs1)NC(=S)NNC(=O)Cc1cccs1 | . | . | -4.2* | . | .
CCC(=O)Nc1ccc2c(c1)C(=O)N(C1CCCCC1)C2=O | 0.5 | 1 | -0.053 | -2 | 53*
CCNC(=O)/C=C1\NC(C)(C)Cc2c1ccc1ccccc21 | 0.1 | 0.2 | -0.76 | 83* | 90*
O=C(c1sc2ccccc2c1Cl)N1CCN(c2ccc(F)cc2)CC1 | 2.3* | 0.2 | -3.8 | 82* | -126
O=C(c1ccco1)N1CCN(C(=O)c2cc3c(=O)oc4ccccc4c3s2)CC1 | 0.4 | 0.7 | -0.16 | 27 | 61*
Cc1ccc(OCC(=O)N/N=C/c2cccn2C)cc1 | 0.8 | 0.8 | 0.16 | 16 | 17
Cc1cccc(NC(=O)CSCc2c(C)noc2C)c1C | 1.1 | 0.3 | 0.5 | 74* | -9
Nc1cc(C(=O)c2ccccc2)ccc1N1CCOCC1 | . | . | 0.29 | . | .
CC(C(=O)NCc1ccc2c(c1)OCO2)N1c2cccc3cccc(c23)S1(=O)=O (stereo not given) | 2.7* | 0.2 | -5.1* | 82* | -166

Screens (PubChem)
